Ten molecules from PubChem BioAssay (NCI) can be followed below.

Assay [1] can be described thus: NCI Yeast Anticancer Drug Screen. Data for the rad50 strain (AID 155).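 Further: 0% = growth of vehicle-only cultures of the same strain.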 Conditions: S. cerevisiae rad50 strain growth inhibition, active compounds read high. The procedure, abridged: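 Inhibition values express reduced yeast growth in compound-treated cultures relative to vehicle-treated controls.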
A short description of assay [2]: NCI Yeast Anticancer Drug Screen. Data for the mec2-1 strain (AID 157). Conditions: S. cerevisiae mec2-1 strain, active compounds read high. The procedure, abridged:
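Yeast mec2-1 mutant treated with compound. Readout: growth inhibition vs vehicle controls.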

The nature of assay [3]: NCI Yeast Anticancer Drug Screen. Data for the sgs1 mgt1 strain (AID 161).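 Further: 0% = growth of cultures given vehicle only.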 Conditions: S. cerevisiae sgs1 mgt1 strain, active compounds read high. The procedure, abridged:
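Test agents were incubated with a DNA-repair-mutant yeast strain. Growth was then read and compared against vehicle-treated controls.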

Assay [4] can be described thus: NCI Yeast Anticancer Drug Screen. Data for the cln2 rad14 strain (AID 165).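 Further: 0% = growth equal to vehicle treated cultures.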 Conditions: S. cerevisiae cln2 rad14 strain, active compounds read high. The procedure, abridged: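 cln2 rad14 yeast strain; compound exposure; growth inhibition read vs vehicle controls.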
Assay [5] in a line: NCI Yeast Anticancer Drug Screen. Data for the bub3 strain (AID 167). Conditions: S. cerevisiae bub3 mutant strain, active compounds read high. The method in brief: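 Steps: expose the mutant yeast strain to compound; grow alongside vehicle-treated cultures; measure growth; express inhibition against the vehicle cultures.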
Assay [6] in a line: NCI Yeast Anticancer Drug Screen. Data for the mlh1 rad18 strain (AID 175). Conditions: S. cerevisiae mlh1 rad18 strain growth inhibition, active compounds read high. The procedure, abridged: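 Yeast w/ defined DNA-repair lesions; compound exposure; growth vs vehicle controls → % inhibition.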
[7] abbreviates: at 5.0 µM (retest, dose inferred, filed as 0.5).
Setting [8] is: at 50.0 µM (retest, dose inferred, filed as 5.0).

Compounds without any hit were thinned out: in the full panel of roughly 79,000, 15% have a hit. Values without a mark were called inactive. Active and inactive are the calls of the source. No stated cut-off is given here; in the data, active means growth inhibition above about 70%; inactive means the rest.

On to `CC(=O)OC1C(O)C(C)OC(OC(=O)C2CCC3C(C2)OC2(CC(OC(=O)/C=C/c4ccccc4)C(C)CO2)C32CO2)C1OC1OC(C)C(O)C(O)C1O` (stereo not drawn), for which the growth inhibition is 23% in assay [1] (setting [7]); 97% (active) in assay [1] (setting [8]); 88% (active) in assay [1] (at 50.0 µM); 18% in assay [2] (setting [7]); 98% (active) in assay [2] (setting [8]); 89.9% (active) in assay [2] (at 50.0 µM). Further, the growth inhibition in assay [3] (setting [7]) is 26%; in assay [3] (setting [8]) it was 98% (active); in assay [3] (at 50.0 µM), 47.1%; in assay [4] (setting [7]), 17%; in assay [4] (setting [8]), 92% (active); in assay [4] (at 50.0 µM), 75.6% (active). For the same molecule, the growth inhibition in assay [5] (setting [7]) was 21%; in assay [5] (setting [8]), 97% (active); in assay [5] (at 50.0 µM) it was 88% (active); in assay [6] (setting [7]), 34%; in assay [6] (setting [8]) it was 97% (active); in assay [6] (at 50.0 µM), 88% (active).

On to `C/C(=N\NC(=S)NCCCNC(=S)N/N=C(\C)c1ccccn1)c1ccccn1`, for which the growth inhibition in assay [1] (setting [7]) is 8%; in assay [1] (setting [8]) it was 66%; in assay [1] (at 50.0 µM), 82.5% (active); in assay [2] (setting [7]) it was 9%; in assay [2] (setting [8]) it was 75% (active); in assay [2] (at 50.0 µM), 82.4% (active). For the same molecule, the growth inhibition in assay [3] (setting [7]) was 10%; in assay [3] (setting [8]), 77% (active); in assay [3] (at 50.0 µM), 86.2% (active); in assay [4] (setting [7]), 18%; in assay [4] (setting [8]), 78% (active); in assay [4] (at 50.0 µM), 83.3% (active). Also, the growth inhibition was 0% in assay [5] (setting [7]), 60% in assay [5] (setting [8]) and 83.1% (active) in assay [5] (at 50.0 µM).

Take `CCOC(=O)C1=C(C)Oc2cc3c(cc2C1c1cc(OC)c(OC)c(OC)c1)OCO3` (stereo not drawn): the growth inhibition is 8% in assay [1] (setting [7]); 40% in assay [1] (setting [8]); 54.6% in assay [1] (at 50.0 µM); 11% in assay [2] (setting [7]); 64% in assay [2] (setting [8]); 28.9% in assay [2] (at 50.0 µM). Also, the growth inhibition was -1% in assay [3] (setting [7]); 37% in assay [3] (setting [8]); 47.3% in assay [3] (at 50.0 µM); 11% in assay [4] (setting [7]); 89% (active) in assay [4] (setting [8]); 19.1% in assay [4] (at 50.0 µM). Besides, the results for the growth inhibition in assay [5] (setting [7]), in assay [5] (setting [8]) and in assay [5] (at 50.0 µM) were 36%, 94% (active) and 55.6%, respectively.

On to `Oc1cc2c(cc1C(c1ccc(Cl)cc1)N1CCOCC1)OCO2` (stereo not drawn), for which the growth inhibition in assay [1] (setting [7]) is 1%; in assay [1] (setting [8]), 98% (active); in assay [1] (at 50.0 µM), 99% (active); in assay [2] (setting [7]) it was -1%; in assay [2] (setting [8]), 99% (active); in assay [2] (at 50.0 µM), 99.2% (active). In addition, the growth inhibition in assay [3] (setting [7]) was 7%; in assay [3] (setting [8]), 99% (active); in assay [3] (at 50.0 µM), 99% (active); in assay [4] (setting [7]), -8%; in assay [4] (setting [8]) it was 83% (active); in assay [4] (at 50.0 µM), 96.5% (active). The growth inhibition in assay [5] (setting [7]) was -7%; in assay [5] (setting [8]), 98% (active); in assay [5] (at 50.0 µM) it was 98.9% (active); in assay [6] (setting [7]), 0%; in assay [6] (setting [8]), 99% (active); in assay [6] (at 50.0 µM) it was 98.8% (active).

For `CC(=O)Oc1ccc2cc(-c3ccccc3OC(C)=O)c(=O)oc2c1`, the growth inhibition was 12% in assay [1] (setting [7]); 23% in assay [1] (setting [8]); 48.1% in assay [1] (at 50.0 µM); -11% in assay [2] (setting [7]); -15% in assay [2] (setting [8]); 43.7% in assay [2] (at 50.0 µM). Also, the growth inhibition in assay [3] (setting [7]) is 3%; in assay [3] (setting [8]), 30%; in assay [3] (at 50.0 µM) it was 77.2% (active); in assay [4] (setting [7]), -6%; in assay [4] (setting [8]), 31%; in assay [4] (at 50.0 µM), 30.2%. Further, the figures for the growth inhibition in assay [5] (setting [7]), in assay [5] (setting [8]) and in assay [5] (at 50.0 µM) were -15%, 8% and 57.8%, respectively.

For `COc1ccc(CN2C(=O)C(Cl)=C(Cl)C2=O)c(OC)c1`, the growth inhibition in assay [1] (setting [7]) is -1%; in assay [1] (setting [8]) it was 50%; in assay [1] (at 50.0 µM), 99.5% (active); in assay [2] (setting [7]), 4%; in assay [2] (setting [8]), 59%; in assay [2] (at 50.0 µM), 99.7% (active). The growth inhibition is -2% in assay [3] (setting [7]); 73% (active) in assay [3] (setting [8]); 99.6% (active) in assay [3] (at 50.0 µM); -4% in assay [4] (setting [7]); 27% in assay [4] (setting [8]); 99% (active) in assay [4] (at 50.0 µM). Also, the growth inhibition in assay [5] (setting [7]) is -2%; in assay [5] (setting [8]), 68%; in assay [5] (at 50.0 µM) it was 99.5% (active).

As to `CCOc1ccc2nc([NH-])sc2c1.CCOc1ccc2nc([NH-])sc2c1.[Cl][Pt+2][Cl]`, the growth inhibition in assay [1] (setting [7]) is -1%; in assay [1] (setting [8]) it was -1%; in assay [1] (at 50.0 µM), 26.4%; in assay [2] (setting [7]), -1%; in assay [2] (setting [8]), 4%; in assay [2] (at 50.0 µM) it was 35.5%. For the same molecule, the growth inhibition in assay [3] (setting [7]) was -1%; in assay [3] (setting [8]), 15%; in assay [3] (at 50.0 µM), 47.8%; in assay [4] (setting [7]), -2%; in assay [4] (setting [8]), -7%; in assay [4] (at 50.0 µM) it was 17.9%. Besides, the growth inhibition in assay [5] (setting [7]) was -2%; in assay [5] (setting [8]), -6%; in assay [5] (at 50.0 µM), -4.85%; in assay [6] (setting [7]), -2%; in assay [6] (setting [8]), 3%; in assay [6] (at 50.0 µM), 62.1%.

On to `Nc1ccc(S(=O)(=O)Nc2nc3ccccc3nc2N2CCCCC2)cc1`, for which the growth inhibition in assay [1] (setting [7]) was 29%; in assay [1] (setting [8]), 46%; in assay [1] (at 50.0 µM), 51.8%; in assay [2] (setting [7]), 35%; in assay [2] (setting [8]), 44%; in assay [2] (at 50.0 µM), 40.8%. Moreover, the growth inhibition in assay [3] (setting [7]) is 32%; in assay [3] (setting [8]), 94% (active); in assay [3] (at 50.0 µM) it was 64.7%; in assay [4] (setting [7]), 36%; in assay [4] (setting [8]) it was 91% (active); in assay [4] (at 50.0 µM) it was 32.3%. Also, the growth inhibition was 30% in assay [5] (setting [7]); 96% (active) in assay [5] (setting [8]); 76.4% (active) in assay [5] (at 50.0 µM); 44% in assay [6] (setting [7]); 60% in assay [6] (setting [8]); 85.9% (active) in assay [6] (at 50.0 µM).

Regarding `O=S(=O)(Nc1ccccc1C(F)(F)F)c1ccc(F)cc1`, the growth inhibition in assay [1] (setting [7]) is -23%; in assay [1] (setting [8]), 49%; in assay [1] (at 50.0 µM) it was 80.6% (active); in assay [2] (setting [7]), 6%; in assay [2] (setting [8]), 59%; in assay [2] (at 50.0 µM), 46.5%. For the same molecule, the growth inhibition was -11% in assay [3] (setting [7]); 43% in assay [3] (setting [8]); 56.4% in assay [3] (at 50.0 µM); -21% in assay [4] (setting [7]); 69% in assay [4] (setting [8]); 33.4% in assay [4] (at 50.0 µM). Besides, the growth inhibition in assay [5] (setting [7]) is -16%; in assay [5] (setting [8]), 61%; in assay [5] (at 50.0 µM), 35.4%; in assay [6] (setting [7]), -13%; in assay [6] (setting [8]), 83% (active); in assay [6] (at 50.0 µM), 80.2% (active).

Regarding `COC(=O)CSC(=S)Nc1ccc(Cl)cc1`, the growth inhibition was 3% in assay [1] (setting [7]); 92% (active) in assay [1] (setting [8]); 83.5% (active) in assay [1] (at 50.0 µM); -6% in assay [2] (setting [7]); 96% (active) in assay [2] (setting [8]); 4.25% in assay [2] (at 50.0 µM). Moreover, the growth inhibition in assay [3] (setting [7]) was -4%; in assay [3] (setting [8]) it was 97% (active); in assay [3] (at 50.0 µM), 44.3%; in assay [4] (setting [7]) it was -5%; in assay [4] (setting [8]) it was 60%; in assay [4] (at 50.0 µM), -74.6%. Also, the growth inhibition in assay [5] (setting [7]) was -7%; in assay [5] (setting [8]), 85% (active); in assay [5] (at 50.0 µM) it was 36.5%; in assay [6] (setting [7]), 7%; in assay [6] (setting [8]), 98% (active); in assay [6] (at 50.0 µM), 51.4%.
